High-throughput results deposited in PubChem by The Scripps Research Institute Molecular Screening Center.
MITF inh = blocks human microphthalmia-associated transcription factor | O75030 | AlphaScreen MITF homodimerization, bead proximity signal | inhibition, % at 2.6 µM | 650,000 compounds, 0.91% hits; in the data active means inhibition above about 50%;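 further: 0% = vehicle wells with protein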
FBW7 act = activators of human E3 ligase FBW7 | 650,000 compounds, 0.13% hits | normalized activity (activation), % at 26.1 µM | AID 1259310 | AlphaScreen FBW7–phospho-cyclin E peptide binding, activator screen; in the data active means normalized activity above about 1.9%;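 further: purified mutant Fbw7 with reduced substrate affinity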
TEAD-YAP block = TEAD-YAP interaction inhibition | HEK-TIYL cells, TEAD-Gal4/YAP UAS-luciferase luminescence | inhibition, % at 9.12 µM | 640,000 compounds, 1.4% hits | AID 1259422; in the data active means inhibition above about 32%;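 further: 0% = median of test compound wells and 100% = reference inhibitor wells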
GPR151 ag = activators of human GPR151; Q8TDV0; PathHunter beta-arrestin GPR151 cells, luminescence; activation, % at 11.2 µM; 650,000 compounds, 1% hits; AID 1508602; in the data active means activation above about 4.9%;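 further: 0% = median of compound wells and 100% = cells with positive control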
GPR151 conf act = human GPR151 activation, confirmation screen. shares compounds with GPR151 ag. GPR151 PathHunter beta-arrestin cells, luminescence, 90 min; % of EA-reagent control over plate median. activation, % at 11.2 µM. 6,700 tested, under 10 active. AID 1508609;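 active means mean percent activation across replicates above the confirmation screen cutoff of 4.91%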
GPR119 counter = GPR119 activation, counter-screen for GPR151 activators; shares compounds with GPR151 ag; GPR119 PathHunter beta-arrestin cells, luminescence, 90 min; 0 = compound-well median, 100 = enzyme-acceptor control; activation, % at 11.2 µM; 6,700 compounds, 0.3% hits; AID 1508611;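 active means mean percent activation in the counterscreen above 29.09%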;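 further: counterscreen on off-target GPR119 to flag nonselective hits from the GPR151 activator screen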
Target sequence (Q8TDV5 whole entry, looked up): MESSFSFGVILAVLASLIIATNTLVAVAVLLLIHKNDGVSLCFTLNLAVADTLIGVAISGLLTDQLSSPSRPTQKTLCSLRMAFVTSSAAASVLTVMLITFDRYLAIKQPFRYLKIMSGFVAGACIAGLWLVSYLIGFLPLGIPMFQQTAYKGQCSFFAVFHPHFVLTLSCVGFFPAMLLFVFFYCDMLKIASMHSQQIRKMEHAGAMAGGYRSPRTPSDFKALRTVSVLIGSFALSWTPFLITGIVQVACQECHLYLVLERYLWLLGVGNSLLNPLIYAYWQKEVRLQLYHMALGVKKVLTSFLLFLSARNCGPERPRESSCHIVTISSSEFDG
The depositor's hits bear a star; · = no result given; ! = repeats disagree. Sampled rows, rich in hits. Any-hit rate of the full collection: about 3.4%.

SMILES	MITF inh	FBW7 act	TEAD-YAP block	GPR151 ag	GPR151 conf act	GPR119 counter
COc1cc(OC)cc(-c2nc(=S)[nH][nH]2)c1	-6.2	-0.1	11.4	6.8*	1.4	10.3
NC(=O)C1CCN(C(=O)Cc2ccc(Cl)cc2Cl)CC1	-1.4	-0.1	-8.0	0.7	·	·
Fc1ccc(C2CC(c3ccc(Br)cc3)=NN2c2nc(-c3ccccc3)c3cc(Br)ccc3n2)cc1 (centres undefined)	-2.4	0.0	5.2	5.8*	0.3	2.5
NC(=O)c1ccc(-c2nc(C(=O)NCc3nc4ccccc4[nH]3)cs2)cc1	-12.4	0.0	-0.8	-1.1	·	·
CCOC(=O)C(=Cc1ccc(O)cc1)C(=O)OCC	11.6	0.1	9.7	-0.3	·	·
CCCCn1c(CNC(=O)c2ccc(OC)cc2)nnc1SCC(=O)OCC	14.4	-0.1	2.3	6.4*	1.3	0.3
COc1ccccc1CC(=O)NCC1COc2ccccc2O1 (centres undefined)	13.1	0.1	-2.4	5.7*	0.4	11.1
O=C(NC1CCSC1=O)c1cccc(C(=O)NC2CCSC2=O)c1 (centres undefined)	-27.5	-0.3	-3.2	5.3*	-0.5	-0.9
Cc1ccccc1Oc1nc2c(C)cccn2c(=O)c1/C=C(\C#N)C(=O)NC1CCCC1	-8.1	0.0	31.9	0.9	·	·
Cc1ccc(N=Cc2cc([N+](=O)[O-])cc(Br)c2O)nc1	-7.2	-0.3	-7.2	-0.5	·	·
CCc1cccc(CC)c1NC(=O)CCCC(=O)O	9.1	0.9	3.0	6.6*	-0.1	0.1
CCCCn1c(=O)c2c(nc3n(Cc4ccc(OC)cc4)c(C)cn23)n(C)c1=O	11.0	0.6	3.3	0.1	·	·
N#Cc1ccc(NC(=O)CN2C(=O)c3ccccc3S2(=O)=O)cc1	-3.8	-0.1	0.9	-0.1	·	·
CC(C)(C)CN1CCCC(CNS(=O)(=O)c2cccc3cccnc23)C1 (centres undefined)	19.0	-0.1	3.2	6.4*	0.2	-7.6
c1ccc(-c2noc(-c3cccc4ccccc34)n2)nc1	11.2	0.0	29.5	-5.5	·	·
Fc1ccccc1C1C=C(c2ccccc2OC(F)F)Nc2nnnn21 (centres undefined)	-5.3	-0.1	1.6	-0.5	·	·
Cc1ccc(N2C(=O)CC(NCCc3ccc(Cl)cc3)C2=O)cc1 (centres undefined)	0.6	0.0	5.6	6.4*	0.6	11.6
CCOC(=O)C1CCCN(c2c(NCCCc3ccccc3)c(=O)c2=O)C1 (centres undefined)	5.7	-0.1	-13.0	-0.2	·	·
CC(C)N1CCc2c(sc(NC(=O)Cc3ccccc3)c2C(N)=O)C1	2.4	0.6	-14.5	-0.2	·	·
c1cc(Nc2cc(NC3CC3)ncn2)ncn1	1.0	-0.1	-39.9	0.9	·	·
O=C1C(=O)N(CCCN2CCOCC2)C(c2cccnc2)/C1=C(/O)c1ccc(Br)cc1 (centres undefined)	2.9	0.1	11.8	9.1*	-1.2	-13.1
Cc1cccc(NC(=O)Nc2cnn(-c3cccc(C(=O)Nc4ccnc(C)c4)c3)c2)c1	-5.5	0.0	24.8	6.6*	-0.9	-6.1
CC1(C)Cc2c(sc(NC(=O)c3ccccc3F)c2C(N)=O)C(C)(C)N1	3.2	0.1	5.1	6.3*	0.2	1.9
CN(C)C(=O)CCSc1nc(-c2ccc(Br)cc2)cs1	5.8	0.0	-11.3	-1.3	·	·
CN1CCN(C(=O)c2ccc(-c3nc(NCCCN4CCCC4=O)c4ncn(Cc5ccc(C(F)(F)F)cc5)c4n3)cc2)CC1	6.5	-0.1	6.9	1.9	·	·
SMILES	MITF inh	FBW7 act	TEAD-YAP block	GPR151 ag	GPR151 conf act	GPR119 counter
Cn1cnnc1SCCNC(=O)c1ccc(OCC(=O)C2CC2)cc1	7.2	0.1	0.5	6.9*	-0.4	12.4
COCCCNC(=O)C1CCN(c2nc3ccccc3n3cccc23)CC1	-9.1	0.2	0.9	-0.4	·	·
COc1cc(Nc2nc(NCc3cccc(C(F)(F)F)c3)c3ncn(CCN4CCCC4=O)c3n2)cc(OC)c1OC	5.4	0.4	1.9	5.3*	-0.2	-10.4
COC(=O)C(C)OC(=O)c1ccc(C)c([N+](=O)[O-])c1 (centres undefined)	6.0	0.0	7.0	-0.3	·	·
CC(=O)c1ccc2ccccc2c1OC(=O)c1ccc(Br)o1	-0.1	0.0	2.7	6.3*	-1.1	-14.9
CCN1/C(=C/c2ccc3cc(C)ccc3[n+]2CC)Sc2cc(NC(C)=O)ccc21	20.3	-0.3	10.5	0.2	·	·
O=C(NCCCN1CCOCC1)/C(=C/c1ccc(-c2cccc(C(F)(F)F)c2)o1)NC(=O)c1ccc(Cl)cc1	-4.3	0.0	-5.5	9.4*	1.7	24.0
CCCOc1ccc(C2NC(=O)NC(C)=C2C(=O)Nc2ccc(OC)cc2)c(O)c1 (centres undefined)	13.2	0.3	0.3	-0.9	·	·
Cc1ccc(NS(=O)(=O)c2ccc(NS(=O)(=O)c3ccc4c(c3)OCCO4)cc2)cc1C	0.5	0.2	3.5	-2.0	·	·
COc1ccc(NC(=O)c2cc3ccc(OC)cc3oc2=Nc2ccc(C(=O)O)cc2)c(OC)c1	-9.1	0.0	16.0	11.1*	0.2	14.6
CC1CCCC(C)N1c1nnc(NC(=O)c2csc3c2CCCC3)s1 (centres undefined)	-10.4	0.1	-15.4	5.8*	-0.6	7.9
CC(C)c1nnc2n1CCN(C(=O)c1cc(=O)c3ccccc3o1)CC2	3.1	0.0	-21.9	7.3*	1.2	1.7
COC(=O)CSc1nnc(CNC(=O)c2cccc(F)c2)n1C	-2.6	0.5	-26.9	5.2*	0.2	4.3
COC(=O)c1c(NC(=O)C23CCC(C)(C(=O)C2=O)C3(C)C)sc2c1CCCC2 (centres undefined)	-3.5	0.0	8.3	1.2	·	·
COc1ccc(N2CSC3=C(C#N)C(c4ccc([N+](=O)[O-])cc4)CC(=O)N3C2)cc1 (centres undefined)	2.2	-0.1	-33.3	0.9	·	·
Clc1nn2cnnc2c2ccccc12	0.5	0.0	-1.5	6.9*	0.1	-6.5
COc1ccc(Cl)cc1NC(=O)c1cc(S(=O)(=O)N2CCCCCC2)ccc1F	-6.1	0.1	1.5	5.7*	-0.3	-9.3
CC1=C(C(=O)N2CCOCC2)C(c2ccc(F)cc2)C2=C(CC(C)(C)CC2=O)N1 (centres undefined)	-7.7	0.5	-2.5	2.2	·	·
Cc1ccc2nc(-c3ccc(NC(=O)/C=C/c4ccccc4)cc3)sc2c1	3.9	0.0	-21.7	-0.4	·	·
Cc1cccc(NC(=O)c2cccc(OCc3ccccc3)c2)n1	9.8	-0.1	6.5	-5.7	·	·
CCCn1nnc(NC(=O)C(C)Oc2ccc(Cl)cc2Cl)n1 (centres undefined)	6.3	0.1	6.9	4.9*	-0.2	-8.1
C=CCOc1ccccc1CNc1cccc(C(=O)O)c1	16.7	0.4	2.0	-2.0	·	·
COc1ccc(CCNc2nc(Nc3ccc(-n4ccnc4)cc3)nc3c2ncn3C2CCCCC2)cc1	15.7	-0.3	12.6	6.1*	0.4	2.4
COc1ccc(C)cc1N(CC(N)=O)S(C)(=O)=O	-2.6	0.2	1.6	7.7*	-0.3	-0.8
CCOC(=O)c1ccc(NC(=O)COc2ccc(CC)cc2)cc1	4.0	0.0	3.0	4.9*	-0.5	-0.8
O=C1CCC(CCNCCOc2ccc(F)cc2)N1Cc1cccc(-n2cccn2)c1 (centres undefined)	-0.1	-0.2	2.6	2.5	·	·
